CD40 NFkB inh: CD40 pathway inhibition in BL2 cells. BL2 NF-kB luciferase reporter, CD40L-induced, 4 h. inhibition, % at 10 µM. 0.94% of 83,000 active. AID 1053188;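 active means mean inhibition of at least 50% with a set share of replicates also reaching that level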
Hits are given with their value; – = inactive; + = active, no number; ! = not active in a repeat; [ ] = dose if it differs, or a comment. Only a selection was taken, and hits are over-represented in it overall.

SMILES | CD40 NFkB inh
NCC(O)COCCC12CC3CC(CC(C3)C1)C2 (stereo unspecified) | –
N#C[C@H]1[C@H](c2ccc(C#Cc3ccc(F)cc3)cc2)[C@H](CO)N1C(=O)C1CCC1 | –
O=C1C=C(NCCc2cc(Br)c(O)c(Br)c2)C(=O)c2ncccc21 | –
c1cc2c(cc1C1CCCCC1)c1c3n2CCNC3CCC1 (stereo unspecified) | –
Cc1[nH]c2ccccc2c1CC#N | –
O=C1c2cccc3c([N+](=O)[O-])ccc(c23)C(=O)N1Cc1cccnc1 | 84
CC(C)Cc1ccc(C(C)CC2=CCC(CN(C)C)C2=O)cc1 (stereo unspecified) | 94
C[C@@H]1CN([C@@H](C)CO)C(=O)Cc2cc(NC(=O)Cc3cn(C)c4ccccc34)ccc2O[C@H]1CN(C)Cc1ccccc1 | –
O=C(C1CC1)N1[C@H](CO)[C@H]2c3ccccc3NC[C@H]21 | –
CC(=O)OC1C(=O)C2(C)C(O)CC3OCC3(OC(C)=O)C2C(OC(=O)c2ccccc2)C2(O)CC(OC(=O)C(O)C(NC(=O)c3ccccc3)c3ccccc3)C(C)=C1C2(C)C (stereo unspecified) | –
O=C(Nc1cccc2cccnc12)c1ccc2c(c1)OCCO2 | –
CN(Cc1ccccc1)C(=O)C(Cc1ccc2ccccc2c1)NC(=O)C1CCCN1C(=O)Nc1ccccc1[N+](=O)[O-] (stereo unspecified) | –
CC(=O)N(C)C[C@H]1[C@H](c2ccc(C3=CCCC3)cc2)[C@H](CO)N1CC1CC1 | –
CC(C)[C@H]1C(=O)N[C@H](c2cccc(Cl)c2)CC=CC[C@H](C)Oc2ccccc2C(=O)N1C (mixture of isomers) | –
COC(C(=O)Nc1ccc(S(=O)(=O)N2CCCCC2)cc1)c1ccccc1 (stereo unspecified) | –
O=C(Nc1cccc(F)c1)N1CCCCN2[C@@H](CO)[C@@H](c3ccc(C#Cc4cccnc4)cc3)[C@@H]2C1 | –
O=S(=O)(c1ccccc1)N1[C@@H]2CNC[C@H]1C2c1ccc(/C=C/c2ccccc2)cc1 (stereo partly specified) | 51!
N#Cc1cccc(-c2ccc3c(c2)[C@@H]2[C@@H](CCN2C(=O)CN2CCOCC2)[C@@H](CO)N3)c1 | +[25 µM]
N#C[C@@H]1[C@@H](c2ccc(C#Cc3ccccc3F)cc2)[C@H](CO)N1C(=O)C1CCC1 | –
COc1ccccc1C#Cc1ccc([C@H]2[C@H]3CN(C(=O)C4CCC4)CCCCN3[C@H]2CO)cc1 | –
CC(=O)OCC=C1CCC2C3CCC4=CC(=O)CCC4(C)C3C(O)CC12C (stereo unspecified) | –
CC1Cc2ccccc2N1C(=O)c1cnsn1 (stereo unspecified) | –
O=C(O)CCCCCN1C(=O)/C(=C/c2cn(-c3ccccc3)nc2-c2cccs2)SC1=S | –
Cc1ccc(-n2ccnc(SCC(=O)NCCc3ccccc3)c2=O)cc1F | 54
c1ccc(CCNc2nc(-c3ccccn3)nc3ccccc23)cc1 | 43
SMILES | CD40 NFkB inh
O=C(Cn1cnc2ccccc2c1=O)c1ccc2c(c1)OCCO2 | –
CC(C)CC#Cc1ccc([C@@H]2[C@H](CO)N3C(=O)CN(C(=O)c4ccccn4)C[C@@H]23)cc1 | –
O=C(Nc1ccc(N2CCOCC2)cc1)c1cn2ccccc2n1 | 57
CC(C)[C@@H]1C(=O)N[C@H](c2ccc3c(c2)OCO3)CC=CC[C@@H](C)Oc2ccccc2C(=O)N1C (mixture of isomers) | –
COc1ccccc1NC(=O)N1CC(=O)N2[C@H](CO)[C@@H](c3ccc(C#CC(C)C)cc3)[C@H]2C1 | –
CCCNC(=O)Nc1ccc2c(c1)C(=O)N(C)C[C@H](OC)[C@H](C)CN(C(=O)C1CCC1)[C@@H](C)CO2 | –
CCN1[C@@H]2c3ccc(-c4ccccc4OC)c(=O)n3C[C@@H]2[C@@H](CO)[C@@H]1C(=O)NCc1ccc(F)cc1 | –
COCC(=O)N1[C@H](C#N)[C@@H](c2ccccc2-c2ccc(C)cc2)[C@@H]1CO | –
C/C=C/c1ccc(C2[C@H]3CNC[C@@H]2N3S(=O)(=O)c2cccc(OC)c2)cc1 (stereo partly specified) | –
Cc1ccccc1S(=O)(=O)NCC[C@@H]1CC[C@@H](NC(=O)C2CCCC2)[C@H](CO)O1 | –
N#CC1(NC(=O)Cn2ncc(Cl)c(Cl)c2=O)CCCCC1 | 119
C[C@@H]1CN([C@H](C)CO)C(=O)c2ccccc2-c2ccccc2CO[C@@H]1CN(C)Cc1ccccc1 | –
Cc1nn(C)cc1NC(=O)C[C@H]1CC[C@@H]2[C@H](COc3ccc(NC(=O)C4CCOCC4)cc3C(=O)N2C)O1 | –
Cc1ccc(OCCCCn2cnc3ccccc32)cc1 | –
COc1ccccc1CN(C)C[C@H]1OCc2ccccc2-c2ccccc2C(=O)N([C@@H](C)CO)C[C@H]1C | –
CCOC(=O)c1c(-c2ccc(C)o2)csc1NC(=O)CN1CCCCC1 | 63
CCCC#Cc1ccc2c(c1)[C@@H]1[C@@H](CCN1S(=O)(=O)c1cn(C)cn1)[C@@H](CO)N2 | –
C/C=C/c1cccc(-c2nc(C(=O)NCc3ccccc3)cc3c2[C@@H](CCO)N([S@](=O)C(C)(C)C)C3)c1 | –
O=C(Nc1ccc2c(c1)OCCO2)c1ccccn1 | 78
CN1C(=O)c2cc(NC(=O)C3CCCC3)ccc2OC[C@@H]2O[C@@H](CC(=O)NCc3ccccc3F)CC[C@@H]21 | –
c1ccc(-c2nc(N3CCCCCC3)c3ccccc3n2)nc1 | 53
OCCN1CCN(CCCN2c3ccccc3Sc3ccc(C(F)(F)F)cc32)CC1 | 51
OC(COc1ccc2ccccc2c1)CN1CCCC1 (stereo unspecified) | –
